Measurements published in PubChem BioAssay (NCATS).
Inconclusive results are not listed. Active and inactive are the calls of the source. The call rests on the fitted dose curve.

Assays:
[1] = Primary qHTS for inhibitors of SARS-S pseudo-typed particle cell entry (AID 1479145); conditions: SARS-S pseudotyped particle cell entry, luciferase reporter; series mostly up to 57.1 µM; further: nearly all actives have a fitted effect of over 45% in size
[2] = Primary qHTS for Huh7 cytotoxicity: counterscreen for inhibitors of MERS-S pseudotyped particle cell entry (AID 1479147); conditions: cell viability read-out; series mostly up to 57.1 µM
[3] = Primary qHTS for inhibitors of MERS-S pseudo-typed particle cell entry (AID 1479149); conditions: MERS-S pseudotyped particle entry, luciferase; series mostly up to 57.1 µM; further: nearly all actives have a fitted effect of over 60% in size
[4] = Primary qHTS for Vero E6 cytotoxicity: counterscreen for inhibitors of SARS-S pseudo-typed particle cell entry (AID 1479150); conditions: cell viability; series mostly up to 57.1 µM

Measured: Potency

O=C1CC[C@H](C(=O)N2CCCCC2)N1
inactive: [1] | [2] | [3] | [4]

O=C(Cn1ccnc1[N+](=O)[O-])NCc1ccccc1
inactive: [1] | [2] | [3] | [4]

COc1cccc(OC)c1C(=O)N[C@@H]1C(=O)N2[C@@H]1SC(C)(C)[C@@H]2C(=O)O
inactive: [1] | [2] | [3] | [4]

Cc1ncc([N+](=O)[O-])n1CC(C)O (stereo unspecified)
inactive: [1] | [2] | [3] | [4]

Oc1ccc(OCc2ccccc2)cc1
inactive: [1] | [2] | [3] | [4]

Cc1ccc(C(C)C)c(O)c1
inactive: [1] | [2] | [3] | [4]

N[C@@H](Cc1cc(I)c(Oc2ccc(O)c(I)c2)c(I)c1)C(=O)O
inactive: [1] | [2] | [3] | [4]

O=C(NCC1CCCCN1)c1cc(OCC(F)(F)F)ccc1OCC(F)(F)F (stereo unspecified)
inactive: [1] | [2] | [3] | [4]

Nc1ccc(S(N)(=O)=O)cc1
inactive: [1] | [2] | [3] | [4]

CCOC(=O)NNc1ccc(N(CC)CC(C)O)nn1 (stereo unspecified)
inactive: [1] | [2] | [3] | [4]

CN1C(=O)OC(C)(C)C1=O
inactive: [1] | [2] | [3] | [4]

CCn1ccc(NS(=O)(=O)c2ccc(N)cc2)nc1=O
inactive: [1] | [2] | [3] | [4]

CCN(CC)C(=O)/C(C#N)=C/c1cc(O)c(O)c([N+](=O)[O-])c1
inactive: [1] | [2] | [3] | [4]

CCc1cc(C(N)=S)ccn1
inactive: [1] | [2] | [3] | [4]
